# Assay results: PubChem BioAssay AID1211 (NMMLSC, 2008)
# Calls of active or inactive are those of the source. How the calls were made is not given here.
# Target: Estrogen receptor (Homo sapiens) (UniProt P03372)
# Assay: ERalpha ligand binders by competition, primary screen, cell-based, Cos7 ERalpha-GFP, flow cytometry (AID 1211);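 further: 0% = DMSO vehicle wells and 100% = no E2-Alexa633 signal left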
# Conditions: fluorescent ligand competition, stronger effect = higher value
# Estrogen receptor (Homo sapiens), sequence (P03372 whole entry, looked up): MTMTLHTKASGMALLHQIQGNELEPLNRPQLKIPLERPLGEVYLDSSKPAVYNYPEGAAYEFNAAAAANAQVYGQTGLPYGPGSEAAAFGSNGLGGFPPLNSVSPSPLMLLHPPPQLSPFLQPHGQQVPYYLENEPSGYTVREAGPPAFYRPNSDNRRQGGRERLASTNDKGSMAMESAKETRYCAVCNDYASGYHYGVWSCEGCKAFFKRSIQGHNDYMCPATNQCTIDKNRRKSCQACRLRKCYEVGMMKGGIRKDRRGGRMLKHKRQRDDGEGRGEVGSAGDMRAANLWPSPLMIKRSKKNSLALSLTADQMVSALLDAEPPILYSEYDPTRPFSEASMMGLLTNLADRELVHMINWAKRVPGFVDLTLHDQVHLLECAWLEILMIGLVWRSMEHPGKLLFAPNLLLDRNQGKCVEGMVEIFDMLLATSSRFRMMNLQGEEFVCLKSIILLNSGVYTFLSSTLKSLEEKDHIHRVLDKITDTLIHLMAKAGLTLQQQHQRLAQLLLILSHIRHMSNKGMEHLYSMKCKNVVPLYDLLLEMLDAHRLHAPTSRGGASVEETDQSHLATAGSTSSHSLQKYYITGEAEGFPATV
Structure (SMILES),inhibition of ligand binding (at 10 µM),"inhibition of ligand binding (binding inhibition, at 0.1 µM)"
CCc1nc2sc3ccccc3c(=O)c2c(=O)n1Cc1ccco1,0% (inactive),23%
CC(=O)c1ccc(NC(=S)N2CCCC(CO)C2)cc1 (stereo not given),13% (inactive),1%
COc1ccc2c(c1)c(=O)oc1cc(OCC(=O)NC3CCCCC3)ccc12,60% (inactive),60%
CCc1oc2c(C)c(O)ccc2c(=O)c1-c1ccc2ccccc2n1,14% (inactive),54%
O=C(Cc1cccs1)Nc1ccc(-c2nnn(CC(=O)N3CCOCC3)n2)cc1,15% (inactive),55%
O=C(CSc1ccc(Cl)cc1)c1ccco1,42% (inactive),65%
Oc1ccc(-c2nnc(-c3ccccc3)c(-c3ccccc3)n2)cc1,47% (inactive),51%
O=c1cc(-c2ccc(O)c(O)c2)oc2c(C3O[C@H](CO)[C@@H](O)[C@H](O)[C@H]3O)c(O)cc(O)c12 (stereo not given in full),28% (inactive),27%
COCc1cc(=O)n2c(-c3ccc(C)cc3)n[nH]c2n1,40% (inactive),62%
O=C1C(c2ccnc3ccccc23)=C(O)c2ccccc21,26% (inactive),28%
Cc1ccc(-c2nn(-c3ccccc3)cc2/C=N/NC(=O)c2ccc(Br)o2)cc1,42% (inactive),49%
CC(C)CC(=O)Nc1ccc(C(=O)COc2ccc(-c3nnco3)cc2)cc1,28% (inactive),23%
CCOC(=O)Cc1csc(NC(=O)Cc2cccs2)n1,28% (inactive),12%
CCCOc1ccc(-c2nn(-c3ccccc3)cc2/C=C2\SC(N)=NC2=O)cc1,50% (inactive),13%
CCOc1ccccc1C1C(C#N)=C(N)Nc2onc(-c3ccccc3)c21 (stereo not given),9% (inactive),20%
N#CC(C(=O)Nc1ccc(Cl)cc1)=C1Nc2ccccc2N1,48% (inactive),21%
COc1ccc(C2CC(c3ccccc3)=NN2c2ccc(N)cc2)cc1 (stereo not given),19% (inactive),47%
O=C(C1c2ccccc2C(=O)N2CCc3ccccc3C12)N1CCN(Cc2ccccc2)CC1 (stereo not given),41% (inactive),12%
O=C(Cc1cn2ccsc2n1)OCc1nc2ccccc2s1,26% (inactive),18%
CCC(=O)Nc1ccc(C(=O)Cn2nc(C(=O)O)c3ccccc3c2=O)cc1,50% (inactive),30%

Structure (SMILES),inhibition of ligand binding (at 10 µM),"inhibition of ligand binding (binding inhibition, at 0.1 µM)"
Cc1ccc(N=Cc2c(O)n(-c3ccc4c(c3)OCO4)c(=O)c3ccccc23)cc1,49% (inactive),19%
Cc1ccc(N=Cc2ccc(O)cc2O)cc1F,29% (inactive),2%
O=C(O)c1ccc2c(c1)-c1nc3ccccc3n1C2=O,32% (inactive),5%
COc1ccc(CNC(=O)c2cc(-c3cccs3)on2)cc1,40% (active),90%
CCc1oc2ccccc2c1C(=O)c1cc(Br)c(O)c(Br)c1,0% (inactive),20%
O=C(Nc1cccc(-c2cnc3ccccc3n2)c1)c1cccc(NC(=O)c2ccco2)c1,68% (active),23%
Oc1ccc(-c2nccc(-c3cccs3)n2)cc1,40% (inactive),28%
NC(=O)c1c(NC(=O)c2cc3ccccc3o2)sc2c1CCC2,43% (inactive),5%
CCc1ccc2c(c1)[C@H]1OCC[C@H]1[C@@H](c1cccs1)N2,0% (inactive),21%
COC(=O)c1c(-c2ccncc2)csc1NC(=O)c1ccoc1C,41% (inactive),25%
CCN(CC)c1ccc(-c2nn3c(-c4ccccc4OC)nnc3s2)cc1,40% (inactive),25%
O=C(COC(=O)c1cccc(S(=O)(=O)N2CCc3ccccc3C2)c1)NCc1ccco1,35% (inactive),7%
COC(=O)c1ccc2c(=O)n(CCCCCC(=O)NCc3ccc4c(c3)OCO4)c(=O)[nH]c2c1,19% (inactive),18%
O=C(Cc1cccs1)Nc1ccccn1,0% (inactive),16%
Clc1ccc2nc(-c3ccccn3)c(Nc3ccc4c(c3)OCO4)n2c1,42% (inactive),9%
NC(=O)c1oc2ccccc2c1NC(=O)c1nc2ccccc2s1,43% (inactive),4%
O=c1[nH]c(N/N=C/c2ccc(O)cc2)nc2ccccc12,23% (inactive),37%
c1coc(-c2nn3c(-c4ccco4)nnc3s2)c1,15% (inactive),15%
CN(C(=S)Nc1cccnc1)c1ccc(O)cc1,39% (inactive),41%
Cc1ccc(Cn2c(NC(=O)c3ccco3)nc3ccccc32)cc1,29% (inactive),11%
